# Compound activity (PubChem)
# A selection: hits, their analogues and other compounds. The true share with any hit is near 19%.
# DT40 TDP1 no CPT: qHTS for Inhibitors of human tyrosyl-DNA phosphodiesterase 1 (TDP1): qHTS in cells in absence of CPT | Potency, µM (titrated, usually from 46.2 µM), without a hit: top-dose activity change, negative = growth inhibition, usual class: inhibitors | AID 686978, 2013 | DT40 Tdp1-/- hTDP1 cells, no CPT, ATP luminescence, 48 h | hit rate 15% among 420,000; note: potency is the fitted concentration of half-maximal effect; nearly all actives have a fitted effect of over 55% in size
#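 DT40 Tdp1-/-;hTDP1 cells, no CPT (DMSO vehicle only), 400 cells/well; compounds pin-transferred; ≥48 hr, 37 °C; CellTiter-Glo 30 min RT dark, luminescence read.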
# uPA surface inh: qHTS for Inhibitors of Cell Surface uPA Generation. hit rate 0.31% among 330,000. Potency, µM (top dose mostly 38.3 µM), for inactives: top-dose activity change, negative = inhibition, hits mostly inhibitors. cell surface uPA generation assay, qHTS; active = well fitted inhibition curve with a large enough effect; inconclusive = small, poorly fitted or top-dose-only effect; inactive = no such curve, though single readings can be large or run the other way; tested in mouse RAW 264.7 cells; note: potency is the fitted concentration of half-maximal effect; nearly all actives have a fitted effect of over 55% in size
# DT40 TDP1 CPT: qHTS for Inhibitors of human tyrosyl-DNA phosphodiesterase 1 (TDP1): qHTS in cells in presence of CPT; chicken DT40 Tdp1-/-;hTDP1 cells + 20 nM CPT, ATP luminescence, 48 h; Potency, µM (doses to about 46.2 µM), inactives show top-dose activity change, negative = growth inhibition, most hits filed as inhibitors; hit rate 12% among 420,000; note: potency is the fitted concentration of half-maximal effect; nearly all actives have a fitted effect of over 55% in size
#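 Chicken DT40 Tdp1-/- cells stably complemented with human TDP1 were seeded at 400 cells/well in medium containing 20 nM camptothecin, exposed to pin-transferred compounds, and grown at 37 °C for at least 48 hr. Viability was read as ATP luminescence.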
# HT1080-NT tox: qHTS for induction of synthetic lethality in tumor cells producing 2HG: qHTS for the HT-1080-NT fibrosarcoma cell line. hit rate 1.6% among 360,000. AID 686970, 2013. Potency, µM (series often up to 46.1 µM), inactives show at the highest dose activity, negative = less viability, most hits filed as cytotoxic. HT-1080-NT fibrosarcoma viability, CellTiter-Glo ATP luminescence, 48 h;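 note: NT is the 2HG producing partner of a matched IDH1 knockdown line; potency is the fitted concentration of half-maximal effect; 0% = DMSO-treated cells and -100% = media-only wells without cells; nearly all actives have a fitted effect of over 55% in size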
#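 750 cells/well, RPMI + 5% FBS; 2 h settle, compound pin-transfer, 48 h at 37 degrees C. CellTiter-Glo 10 min RT, luminescence. Normalized to DMSO and media-only wells.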
# HT1080 IDH1KD tx: qHTS for induction of synthetic lethality in tumor cells producing 2HG: qHTS for the HT-1080-IDH1KD cell line. HT-1080 IDH1 knockdown viability, ATP luminescence, 48 h. Potency, µM (series often up to 46.1 µM), for the others: at the top dose activity, negative = toxicity, hits mostly cytotoxic. hit rate 2% among 360,000. AID 686971, 2013;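 note: potency is the fitted concentration of half-maximal effect; 0% = DMSO wells and -100% = cell-free medium wells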
#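 % activity derives from luminescence (CellTiter-Glo), normalised to DMSO and no-cell wells. HT-1080-IDH1KD cells, 750/well, had 48 h compound exposure at 37 °C.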
# IL-1B inflam inh: qHTS for Inhibitors of Inflammasome Signaling: IL-1-beta AlphaLISA Primary Screen | THP-1 LPS/ATP IL-1B secretion, AlphaLISA, 16 h; active compounds read low | activity change, % at 57.5 µM | hit rate 4.7% among 360,000; in the data active = activity change below about -50%; inconclusive = mostly about -30% to -49%
#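 Secreted IL-1B measured by AlphaLISA bead assay after 16 h compound exposure of THP-1 cells; compounds (final up to 57.5 uM) added 1 h before LPS (250 ng/mL) and ATP (1.25 mM) stimulation; lower signal means less secretion.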
# * = called active by the depositor; u = inconclusive; x = not tested or not shown; ! = a repeat was not active. Unless noted, calls come from the whole dose curve; as a rule, active = well fitted curve in the direction sought with a large enough effect; inconclusive = small, poorly fitted or top-dose-only effect, or another doubt; inactive = no such curve, though single readings can be large; an effect the other way counts as inactive or inconclusive. Unless noted, % is set by controls: 0 for no effect and ±100 for the full control effect.
SMILES,DT40 TDP1 no CPT,uPA surface inh,DT40 TDP1 CPT,HT1080-NT tox,HT1080 IDH1KD tx,IL-1B inflam inh
Cn1c(=O)c([N+](=O)[O-])c(-n2cnc3ccccc32)c2ccccc21,21µM*,-11%,u,u,u,-98*
Cc1cc(C)nc(NS(=O)(=O)c2ccc(NC(=O)CCC(=O)O)cc2)n1,5%,2%,-2%,19%,10%,3
O=C(c1ccc(Cl)c(S(=O)(=O)NCc2ccco2)c1)N1CCN(c2ccccc2F)CC1,u,-11%,u,u,u,3
COc1ccccc1N(C)C,3%,x,-2%,x,x,x
COc1ccc2c(c1OC)C(=O)O[C@H]2C1c2c(cc3c(c2OC)OCO3)CCN1C (some centres not stated),u,x,16µM*!,x,x,x
COc1ccc(-c2cc(NC=O)c3ncc(-c4cc(OC)c(OC)c(OC)c4)n3c2)cc1,0.21µM*,x,0.15µM*,u,u,108
CCN(C(=O)CSc1nc2ccccc2n1CC(=O)Nc1ccccc1C)c1ccccc1,21µM*,x,u,x,x,x
CCOC(=O)c1cnc2c(Cl)cc(Cl)cc2c1Nc1ccccc1OC,-7%,x,-7%,x,x,x
COC(=O)c1cc(NC(=O)Nc2cccc(Cl)c2)ccc1Cl,18µM*,u,16µM*,13µM*,u,-97*
Cc1c(Cl)cccc1NC(=O)CN1C(=O)COc2ccc(S(=O)(=O)N3CCCCCC3)cc21,u,x,16µM*,x,x,x
CC(=O)Nc1ccc(NC(=O)C(C)Sc2n[nH]c(-c3ccc(C)cc3)n2)cc1 (configuration not stated),-27%,-3%,1%,-16%,-1%,29
Cn1c(=O)c2cc(NC(=O)NCc3ccc(Cl)cc3Cl)ccc2n1Cc1ccccc1,u,x,u,-1%,-5%,-60*
CCNS(=O)(=O)c1ccc(CCC(=O)N2CCN(c3cccc(Cl)c3)CC2)cc1,23µM*,5%,u,3%,-17%,-51*
CCOC(=O)/C=c1\s/c(=C\c2ccc(-c3ccccc3)cc2)c(=O)n1CC(=O)NCc1ccc2c(c1)OCO2,9.2µM*,7%,9.2µM*,0%,-2%,0
Cc1ccc(OCCCCN2CCC(C)CC2)c(Br)c1,u,1%,23µM*,-8%,-16%,-29
CC(Oc1ccc2c(-c3ccccc3)cc(=O)oc2c1)C(=O)N1CCC[C@@H]1C(N)=O (some centres not stated),-3%,4%,-4%,-5%,-2%,-5
CCn1c(SCC(=O)N2CCCc3ccccc32)nc2cccnc21,18µM*,10%,u,6%,0%,-4
Cc1cnn(CCC(=O)NNC(=S)Nc2ccc(F)cc2)c1,-12%,-1%,-4%,8%,13%,1
Cc1nc(N2CCN(Cc3ccc4c(c3)OCO4)CC2)c2cc(-c3ccccc3)sc2n1,23µM*,-6%,18µM*,0%,-2%,-62*
O=C1CNC(=S)N1Cc1ccc(F)cc1,-17%,-9%,-9%,7%,2%,0
Cc1ccc2oc(-c3cccc(NC(=O)Cc4ccc(Cl)cc4)c3)nc2c1,-6%,x,-2%,x,x,x
O=C(NCc1ccco1)c1cccnc1-c1nc2ccccc2s1,29µM*,-3%,21µM*,2%,14%,-3
Cc1ccc(S(=O)(=O)N2CCN(C(C)C(=O)Nc3ccccc3-c3ccccc3)CC2)cc1 (configuration not stated),16µM*,0%,u,-3%,-7%,0
CCN(C1CCCCC1)S(=O)(=O)CCNC(=O)c1ccc2c(c1)OCO2,u,1%,23µM*,1%,1%,-19
